In all, about 5,500 compounds went through this assay and about 2,000 (36%) were called active. Not shown: some 18% with an inconclusive outcome. Rule as the data show it: active = normalized growth mostly below about 0.91 (no sharp cut-off); inconclusive = no clear call, values can overlap the other calls; inactive = mostly above about 0.92. Some of the results follow.
Experiment: chemical genetic growth profiling, strain panel (AID 1159580);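 also: tested at 20 µM; growth read once vehicle control cultures reached saturation at 30 °C; 1 = growth at the plate median or of vehicle wells; lower values mean less growth of the strain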
Settings: S. cerevisiae deletion strains, growth OD
[1] = locus YAL013W, strain DEP1, active compounds read low
[2] = locus YJL095W, strain BCK1, active compounds read low
[3] = locus YMR307W, strain GAS1, active compounds read low

Measured: normalized growth

COc1cc(O)c(C(=O)c2ccccc2)cc1O
inactive: [1] 1.02 | locus YAL021C, strain ccr4, active compounds read low 1.01 | locus YAL026C, strain drs2, active compounds read low 0.963 | locus YAL030W, strain snc1, active compounds read low 1.01 | locus YBL061C, strain skt5, active compounds read low 1.01 | locus YBR009C, strain hhf1, active compounds read low 0.969 | locus YBR021W, strain FUR4, active compounds read low 1.07 | locus YBR023C, strain chs3, active compounds read low 0.985 | locus YBR171W, strain sec66, active compounds read low 1.01 | locus YBR229C, strain ROT2, active compounds read low 1.02 | locus YBR231C, strain swc5, active compounds read low 1.01 | locus YBR279W, strain paf1, active compounds read low 0.988 | locus YCL011C, strain gbp2, active compounds read low 0.971 | locus YCL016C, strain dcc1, active compounds read low 0.965 | locus YCL029C, strain bik1, active compounds read low 0.978 | locus YCL069W, strain vba3, active compounds read low 0.996 | locus YCR088W, strain abp1, active compounds read low 1 | locus YDL005C, strain med2, active compounds read low 1.01 | locus YDL035C, strain GPR1, active compounds read low 1.07 | locus YDL040C, strain nat1, active compounds read low 1 | locus YDL074C, strain BRE1, active compounds read low 1.01 | locus YDL101C, strain DUN1, active compounds read low 0.998 | locus YDL185W, strain tfp1, active compounds read low 0.972 | locus YDL192W, strain arf1, active compounds read low 0.971 | locus YDR001C, strain nth1, active compounds read low 1.02 | locus YDR069C, strain doa4, active compounds read low 1.02 | locus YDR101C, strain arx1, active compounds read low 1.01 | locus YDR137W, strain rgp1, active compounds read low 0.857 | locus YDR159W, strain sac3, active compounds read low 0.973 | locus YDR162C, strain NBP2, active compounds read low 1.02 | locus YDR195W, strain ref2 1.03 | locus YDR297W, strain sur2, active compounds read low 0.99 | locus YDR318W, strain mcm21, active compounds read low 0.963 | locus YDR334W, strain swr1, active compounds read low 1.03 | locus YDR335W, strain msn5, active compounds read low 0.988 | locus YDR388W, active compounds read low 0.979 | locus YDR502C, strain sam2, active compounds read low 0.965 | locus YEL003W, strain gim4, active compounds read low 0.985 | locus YEL037C, strain rad23, active compounds read low 1.01 | locus YEL061C, strain CIN8 (second series), active compounds read low 1.01 | locus YEL061C, strain CIN8, active compounds read low 1.03 | locus YER015W, strain faa2, active compounds read low 0.966 | locus YER016W, strain bim1, active compounds read low 1 | locus YER110C, active compounds read low 0.964 | locus YER111C, strain swi4, active compounds read low 1.02 | locus YER155C, strain BEM2, active compounds read low 1.01 | locus YER167W, strain BCK2, active compounds read low 1 | locus YFR010W, strain ubp6, active compounds read low 1.03 | locus YGL078C, strain dbp3, active compounds read low 0.937 | locus YGL086W, strain mad1, active compounds read low 0.974 | locus YGL167C, strain pmr1, active compounds read low 0.999 | locus YGL173C, strain kem1, active compounds read low 1 | locus YGL227W, strain vid30, active compounds read low 1.01 | locus YGL240W, strain doc1, active compounds read low 0.944 | locus YGL248W, strain PDE1, active compounds read low 1.05 | locus YGL253W, strain hxk2, active compounds read low 1.04 | locus YGR135W, strain pre9, active compounds read low 0.923 | locus YGR252W, strain gcn5, active compounds read low 1 | locus YHR013C, strain ard1, active compounds read low 1.05 | locus YHR027C, strain rpn1, active compounds read low 1.02 | locus YHR079C, strain IRE1 (second series), active compounds read low 0.959 | locus YHR094C, strain hxt1, active compounds read low 0.974 | locus YHR129C, strain ARP1, active compounds read low 1.02 | locus YHR142W, strain chs7, active compounds read low 1.01 | locus YHR200W, strain rpn10, active compounds read low 0.968 | locus YIL066C, strain RNR3, active compounds read low 1.03 | locus YIL073C, strain SPO22, active compounds read low 1 | locus YIL125W, strain kgd1, active compounds read low 1 | locus YIR030C, strain dcg1, active compounds read low 0.976 | locus YJL092W, strain hpr5, active compounds read low 1.01 | locus YJL095W, strain BCK1 (second series), active compounds read low 0.996 | [2] 0.978 | locus YJL115W, strain asf1, active compounds read low 1.02 | locus YJL129C, strain trk1, active compounds read low 0.948 | locus YJL134W, strain LCB3, active compounds read low 1 | locus YJL154C, strain vps35, active compounds read low 1.02 | locus YJL164C, strain tpk1, active compounds read low 0.958 | locus YJL166W, strain qcr8, active compounds read low 0.993 | locus YJL168C, strain set2, active compounds read low 0.989 | locus YJL187C, strain SWE1 (second series), active compounds read low 0.993 | locus YJL187C, strain SWE1, active compounds read low 0.996 | locus YKL009W, strain mrt4, active compounds read low 0.892 | locus YKL068W, active compounds read low 0.982 | locus YKL085W, strain MDH1 (second series), active compounds read low 0.97 | locus YKL085W, strain MDH1, active compounds read low 0.97 | locus YKL160W, strain elf1, active compounds read low 0.945 | locus YKR001C, strain vps1, active compounds read low 1.01 | locus YKR026C, strain gcn3, active compounds read low 1.02 | locus YKR091W, strain srl3, active compounds read low 1.01 | locus YLL001W, strain dnm1, active compounds read low 0.951 | locus YLL026W, active compounds read low 1.01 | locus YLL041C, strain sdh2, active compounds read low 1.01 | locus YLR027C, strain aat2, active compounds read low 1.01 | locus YLR039C, strain RIC1, active compounds read low 0.963 | locus YLR058C, strain SHM2, active compounds read low 1.01 | locus YLR102C, strain apc9, active compounds read low 0.97 | locus YLR221C, strain rsa3, active compounds read low 0.988 | locus YLR258W, strain gsy2, active compounds read low 0.962 | locus YLR268W, strain sec22, active compounds read low 0.976 | locus YLR320W, strain mms22, active compounds read low 0.944 | locus YLR330W, strain CHS5, active compounds read low 1.02 | locus YLR342W, strain FKS1, active compounds read low 0.993 | locus YLR357W, strain rsc2, active compounds read low 0.994 | locus YLR370C, strain arc18, active compounds read low 1 | locus YLR371W, strain rom2, active compounds read low 0.966 | locus YLR384C, strain iki3, active compounds read low 0.996 | locus YLR418C, strain cdc73, active compounds read low 1.03 | locus YML016C, strain PPZ1, active compounds read low 1.01 | locus YML032C, strain rad52, active compounds read low 0.967 | locus YML120C, strain ndi1, active compounds read low 0.965 | locus YML124C, strain tub3, active compounds read low 0.97 | locus YMR058W, strain fet3, active compounds read low 1.02 | locus YMR078C, strain ctf18, active compounds read low 0.952 | locus YMR125W, strain sto1, active compounds read low 1.01 | locus YMR129W, active compounds read low 1 | locus YMR205C, strain PFK2, active compounds read low 0.991 | locus YMR223W, strain ubp8, active compounds read low 0.932 | locus YMR231W, strain pep5, active compounds read low 1.01 | [3] 1.19 | locus YNL067W, strain RPL9B, active compounds read low 1.01 | locus YNL071W, strain lat1, active compounds read low 0.982 | locus YNL209W, strain ssb2, active compounds read low 0.947 | locus YNL233W, strain BNI4, active compounds read low 1.04 | locus YNL248C, strain rpa49, active compounds read low 1.03 | locus YNL250W, strain rad50, active compounds read low 0.924 | locus YNL271C, strain bni1, active compounds read low 0.951 | locus YNL298W, strain CLA4, active compounds read low 0.995 | locus YNL307C, strain MCK1, active compounds read low 0.971 | locus YNL322C, strain KRE1 (second series), active compounds read low 0.973 | locus YNR049C, strain mso1, active compounds read low 1.03 | locus YNR052C, strain pop2, active compounds read low 0.96 | locus YOL012C, strain htz1 1.3 | locus YOL147C, strain pex11, active compounds read low 0.979 | locus YOR001W, strain rrp6, active compounds read low 0.995 | locus YOR061W, strain CKA2, active compounds read low 1.01 | locus YOR069W, strain VPS5, active compounds read low 0.999 | locus YOR070C, strain gyp1, active compounds read low 0.983 | locus YOR080W, strain dia2, active compounds read low 1.02 | locus YOR083W, strain WHI5, active compounds read low 0.933 | locus YOR106W, strain vam3, active compounds read low 0.917 | locus YOR136W, strain idh2, active compounds read low 0.977 | locus YOR144C, strain elg1, active compounds read low 0.976 | locus YOR184W, strain ser1, active compounds read low 1.07 | locus YOR265W, strain rbl2, active compounds read low 1.01 | locus YOR270C, strain vph1, active compounds read low 0.974 | locus YOR290C, strain snf2, active compounds read low 0.946 | locus YOR316C, strain cot1, active compounds read low 0.958 | locus YPL051W, strain arl3, active compounds read low 0.924 | locus YPL078C, strain atp4, active compounds read low 0.952 | locus YPL106C, strain sse1, active compounds read low 0.943 | locus YPL240C, strain hsp82, active compounds read low 0.997 | locus YPR119W, strain clb2, active compounds read low 0.95 | locus YPR141C, strain kar3, active compounds read low 0.96 | locus YPR163C, strain tif3, active compounds read low 0.94 | locus YPR167C, strain met16, active compounds read low 0.953 | strain wtn01, active compounds read low 0.998
active: locus YDR392W, strain spt3, active compounds read low 0.705 | locus YER155C, strain BEM2 (second series), active compounds read low 0.764 | locus YLR262C, strain YPT6 (second series), active compounds read low 0.768

COc1cc(C(O)C(=O)O)ccc1O (centres undefined)
inactive: [1] 0.996 | locus YAL040C, strain CLN3, active compounds read low 0.984 | locus YCL061C, strain MRC1 (second series), active compounds read low 0.994 | locus YDR150W, strain NUM1, active compounds read low 0.994 | locus YDR363W, strain ESC2, active compounds read low 1.01 | locus YER002W, strain NOP16, active compounds read low 1.03 | locus YGR078C, strain PAC10, active compounds read low 1 | locus YJR075W, strain HOC1, active compounds read low 0.991 | [3] 0.989 | locus YNL128W, strain TEP1, active compounds read low 0.986 | locus YNL153C, strain GIM3, active compounds read low 1.01 | locus YNL175C, strain NOP13, active compounds read low 0.992 | locus YNL197C, strain WHI3, active compounds read low 1.01 | locus YNL224C, strain SQS1, active compounds read low 1.02 | locus YNL322C, strain KRE1, active compounds read low 0.998 | locus YOR083W, strain WHI5 (second series), active compounds read low 1.01 | locus YPL055C, strain LGE1, active compounds read low 1.01

COc1ccc(C(C)=O)c(O)c1
inactive: locus YHR030C, strain SLT2, active compounds read low 0.966 | locus YHR079C, strain IRE1, active compounds read low 0.965 | [2] 0.968 | locus YJR066W, strain TOR1, active compounds read low 0.905 | locus YLR113W, strain HOG1, active compounds read low 0.96 | locus YNL183C, strain NPR1, active compounds read low 0.892 | locus YOR231W, strain MKK1, active compounds read low 0.968 | locus YPL256C, strain CLN2, active compounds read low 0.957
